Results reported in PubChem BioAssay (NCI).
This is part of a sample that, as a whole, favours compounds with a hit. Of some 83,000 tested, about 20% had one in any assay.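 48-hour exposure, single concentration, 96-well plates; percent growth endpoint where 0 means no net growth. Active: below 10.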 Calls of active or inactive are those of the source.

These compounds were tested on HL-60(TB) leukemia (assay: NCI-60 one-dose screen, 48 h (100 = growth as untreated, 0 = no growth, -100 = all killed)). Details: 10 µM unless noted.

Question: For `Cc1ccc(Nc2nc(-c3cc(O)c(C)c(C)c3O)cs2)cc1`, which growth is on record?
Answer: Its growth is 9.51% (active).

Question: With `CCCCNc1cc(C(=O)O)cc(S(N)(=O)=O)c1Oc1ccccc1` as the compound, how does the growth read?
Answer: Its growth is 107% (inactive).

Question: How did the growth turn out when `CCC(Br)(CC)C(=O)c1ccc(OCC(=O)O)c(Cl)c1Cl` was run?
Answer: Its growth is 111% (inactive).

Question: How did the growth turn out when `Cc1ccc(OCCOCCOCCOCCOc2ccc(C)n(O)c2=S)c(=S)n1O` was run?
Answer: The growth was -7.44% (active).

Question: How did the growth turn out when `Cn1nc(C(C)(C)C)cc1NC(=O)Cc1ccc(/C=C2\C(=O)Nc3ccccc32)cc1` was run?
Answer: Its growth is 48.2% (inactive).

Question: With `CC1(C)C(=O)/C(=C\c2cccnc2)C[C@]2(C)[C@H]3CC[C@@H]4[C@H]5[C@H](C(=O)/C=C/c6cccnc6)CC[C@]5(C(=O)O)CC[C@@]4(C)[C@]3(C)CC[C@@H]12` as the compound, how does the growth read?
Answer: The growth was 0.806% [100 µM] (active).

Question: How did the growth turn out when `COC1OC(CO)C(OC)C(O)C1O` (stereo not given) was run?
Answer: The growth was 103% (inactive).

Question: How did the growth turn out when `Cn1cc(C2=C(c3cccc4ccccc34)C(=O)NC2=O)c2cc(Br)ccc21` was run?
Answer: The growth was 107% (inactive).

Question: With `COc1c(Cl)cc(Cl)c2ccc(C=C3C(=O)N(C)C(=O)N(C)C3=O)nc12` as the compound, how does the growth read?
Answer: The growth was 98.1% (inactive).

Question: For `CCOC(=O)c1cc(C(=O)c2cc(OC)cc(OC)c2)n2ccccc12`, which growth is on record?
Answer: The growth was -13.9% (active).

Question: How did the growth turn out when `C=C1C(=O)O[C@H]2[C@H]1CC/C(COC(=O)NCc1cc(OC)c(OC)c(OC)c1)=C\CC[C@@]1(C)O[C@@H]21` was run?
Answer: Its growth is 11.5% (inactive).

Question: With `CCN(CC)c1ccc2cc(C(Nc3ccc(C)cc3)c3nnnn3C(C)(C)C)c(=O)oc2c1` (stereo not given) as the compound, how does the growth read?
Answer: The growth was 89% (inactive).

Question: How did the growth turn out when `Cn1cc(-c2nonc2-c2c[nH]c3ccccc23)c2ccccc21` was run?
Answer: Its growth is 1.04% (active).

Question: With `C[C@@H]1N=C(c2ccc3ccccc3c2)Nc2nc3ccccn3c2C1=O` as the compound, how does the growth read?
Answer: Its growth is -6.75% (active).

Question: `O=C(Nc1ccc(Cl)c(Cl)c1)O/N=C\c1c(Cl)ccc([N+](=O)[O-])c1Cl` was tested. Which growth did it give?
Answer: The growth was -61.4% (active).

Question: For `CCOC(=O)c1cc(C(=O)c2ccc(Cl)cc2)n2ccc(-c3cc[n+](CC(=O)c4ccc(OC)cc4)cc3)cc12`, which growth is on record?
Answer: The growth was 24.9% (inactive).

Question: How did the growth turn out when `COc1ccc(-c2[nH]c3ccccc3c2C=C(C#N)C#N)cc1` was run?
Answer: Its growth is -48.9% (active).

Question: Which growth does the source give for `O=C(Nc1ccccc1CNc1nc(Nc2ccc(OCCN3CCCC3)cc2)ncc1Cl)NC1CCCCC1` here?
Answer: Its growth is 99.9% (inactive).

Question: For `C=C1C(=O)O[C@H]2[C@H]1CC/C(COC(=O)/C=C\C(=O)NCc1ccc(Cn3c(=O)sn(-c4ccccc4)c3=O)cc1)=C\CC[C@@]1(C)O[C@@H]21`, which growth is on record?
Answer: The growth was -3.22% (active).

Question: For `CCOC(=O)C(Br)=P(c1ccccc1)(c1ccccc1)c1ccccc1`, which growth is on record?
Answer: The growth was 94.2% (inactive).

Question: With `COc1ccc(OC)c(Nc2nnc(-c3ccc(Cl)cc3)o2)c1` as the compound, how does the growth read?
Answer: The growth was 94.8% (inactive).

Question: `CCOC(=O)c1cc2c(n1C)-c1nc(NC(C)=O)sc1CCC2` was tested. Which growth did it give?
Answer: Its growth is 102% (inactive).

Question: With `C/C(=C(/c1ccc(Cl)cc1)c1ccc(OCCN2CCCCC2)cc1)c1ccccc1` as the compound, how does the growth read?
Answer: Its growth is 61.8% (inactive).

Question: Which growth does the source give for `CCOC(=O)C1=C(Nc2ccc(Br)cc2)C(=O)N(CC)C1` here?
Answer: The growth was 104% (inactive).

Question: How did the growth turn out when `COC(=O)c1ccc2c(c1)n(Cc1ccc3ccccc3c1)c[n+]2Cc1ccc2ccccc2c1` was run?
Answer: Its growth is -18.8% (active).

Question: `Cc1cc(Cl)nc(Nc2ccccc2)n1` was tested. Which growth did it give?
Answer: The growth was 78.1% (inactive).

Question: `COc1cc(OC)c2c(=O)cc(-c3ccccc3)oc2c1` was tested. Which growth did it give?
Answer: Its growth is 72% (inactive).

Question: `CCOC(=O)Oc1c(OC)cc(C(=O)c2ccc(OC)c(OC(=O)CCl)c2OC)cc1OC` was tested. Which growth did it give?
Answer: Its growth is -30.9% (active).

Question: `Cc1cnc([C@]23CC[C@@H](C)[C@H](C)[C@H]2C2=CC[C@@H]4[C@@]5(C)Cc6c([nH]c7ccccc67)C(C)(C)[C@@H]5CC[C@@]4(C)[C@]2(C)CC3)o1` was tested. Which growth did it give?
Answer: Its growth is 38.2% [100 µM] (inactive).

Question: For `COc1cc(/C=C/c2cc(/C=C/c3ccc(O)c(OC)c3)nc(N)n2)ccc1O`, which growth is on record?
Answer: Its growth is 3.67% (active).

Question: How did the growth turn out when `N#Cc1ccc(O)c(C2=NCC(c3cccc(Oc4ccccc4)c3)O2)c1` (stereo not given) was run?
Answer: The growth was -8.73% (active).

Question: For `CC(=O)NCC(=O)Nc1ccc(-c2nnc3ccccn23)nc1.CC(=O)NCC(=O)Nc1ccc(-c2nnc3ccccn23)nc1.[Pt+2]`, which growth is on record?
Answer: The growth was 109% (inactive).

Question: How did the growth turn out when `N=c1ccccn1CCO` was run?
Answer: Its growth is 120% (inactive).

Question: With `N#Cc1c(-c2ccc(Cl)cc2)cc(-c2cc(O)ccc2O)nc1N` as the compound, how does the growth read?
Answer: The growth was 68.2% (inactive).

Question: How did the growth turn out when `COc1ccc(/C=C/C(=O)c2ccc(-n3cc(CN4CCN(c5cc6c(cc5F)c(=O)c(C(=O)O)cn6C5CC5)CC4)nn3)cc2)cc1` was run?
Answer: Its growth is 85.9% (inactive).

Question: How did the growth turn out when `Cc1nc(O)cc(=O)[nH]1` was run?
Answer: Its growth is 97% (inactive).

Question: With `COc1cc(C(=O)/C=C/c2cc(-c3cc(OC)c(OC)c(OC)c3)n[nH]2)cc(OC)c1OC` as the compound, how does the growth read?
Answer: Its growth is 0.291% (active).

Question: How did the growth turn out when `CCN1CCN(c2nc3ccccc3c3c(=O)c4cc(F)ccc4sc23)CC1` was run?
Answer: Its growth is 104% (inactive).

Question: With `COC(=O)CC[C@@H](C)[C@H]1CC[C@H]2C3CC[C@@H]4C[C@@H]5CC[C@]4(C)[C@@]3(O5)[C@H](Br)[C@@H](Br)[C@]12C` (stereo not given in full) as the compound, how does the growth read?
Answer: Its growth is 81.2% (inactive).

Question: `CCCCCCCCN1C(=O)/C(=c2\sc3n(c2=O)C2C(NN=3)N(CC)C(=O)N2CC)c2ccccc21` (stereo not given) was tested. Which growth did it give?
Answer: Its growth is 114% (inactive).
